The test system of this experiment is Plasmodium falciparum. In words: Primary screen in NF54 nanoGlo assay, in single point, at 2uM, 72h; a lower Z score goes with more inhibition. Format: functional, Erythrocyte. As to conditions: timepoint 72 hour.

Broadly, the % Inhibition is the drop in the measured response relative to a control, in per cent.

“And” between values parts separate entries of the source, which are not always exact repeats. Equal entries are not always repeated. The whole screen tested about 150,000 compounds, of which about 540 (0.36%) showed an effect of 50% or more. The list comes from a sample in which strong results are over-represented; it also holds similar structures and randomly drawn compounds.

For `Cc1cc[n+]2c(-c3ccccc3)cc(-c3ccccc3)nc2c1`, the “% Inhibition” value was determined as 60% and the Z score is -11.27.
With `CCn1ccc(C(=O)N[C@H]2CCOC[C@@H]2OC)n1`, the “% Inhibition” value came to -7% and the Z score is listed as 0.83.
The like results for `CC(C)N1CC[C@H](NCCc2ccccc2)C1` were, in that order, -6% and 0.77.
The like results for `NC(=O)C1CCN(C(=O)Cc2ccc(-c3ccccc3)cc2)CC1` were, in that order, -4% and 0.36.
The like results for `O=C(CCC(=O)c1ccc2c(c1)OCCCO2)NCc1ccccc1` were, in that order, -7% and 1.26.
Regarding `Cc1cc(C(=O)N[C@@H](C)c2nc(-c3cccnc3)cs2)cc(O)n1`, the “% Inhibition” value worked out at 51% and the Z score is reported as -3.53.
With `COc1ccc(-c2nc(C)cc(C)c2CNC(=O)c2ccco2)cc1`, the “% Inhibition” value is reported as -2% and the Z score is 0.33.
On the same counts, the results for `COc1cc(OC)cc(-c2c3c(O)nn(C(C)C)c3nc3[nH]c(=O)n(C)c23)c1` are -3% and 0.3.
The like results for `C=C1C2CCC3(C4C[C@@H]5[C@@]6(C)CCC[C@]5(C3[C@H]2O)[C@@H]4N(CC)C6)[C@@H]1O` (some centres undefined) were, in that order, 31% and -3.48.
As for `Cc1nc(-c2ccnc(NCc3cnc(N(C)C)nc3)c2)n[nH]1`, the “% Inhibition” value is on record as 5% and the Z score is -0.63.
On the same counts, the results for `Oc1ccccc1C1=NN[C@@](O)(C(F)(F)C(F)F)C1` are -6% and 0.8.
On the same counts, the results for `COc1ccc2c(/C=C/c3cc[n+](C)cc3)cn(Cc3ccccc3)c2c1` are 68% and -6.36.
In the case of `O=C1NC(c2ccc(NC(=O)c3cccc4ccccc34)cc2)(c2ccc(NC(=O)c3cccc4ccccc34)cc2)c2ccccc21`, the “% Inhibition” value was 23% and the Z score is given as -3.32.
The like results for `CS(=O)(=O)N1CCC(Nc2ncnc3cc(Cl)ccc23)CC1` were, in that order, 18% and -2.07.
On the same counts, the results for `COC(=O)Nc1nc(-c2ccccc2)c(-c2nc3ccccc3c(=O)n2-c2ccc(OC)cc2)s1` are 51% and -6.56.
On the same counts, the results for `Cc1nc(N)nc(C(F)(F)F)c1Br` are -1% and 0.16.
In the case of `c1nc(CCNC[C@@H]2CCCN3CCCC[C@H]23)c[nH]1`, the “% Inhibition” value is on record as -15% and the Z score is recorded as 2.93.
The like results for `COc1cccc(NC(=O)C23CCCN2CCC3)c1` were, in that order, -8% and 1.16.
For the compound `CO[C@@H]1CCC[C@@H]2CN(C(=O)C3(c4ccccc4)CCCC3)C[C@@H]21`, the “% Inhibition” value is listed as -4% and the Z score is on record as 0.35.
The like results for `O=C(NCCN1CCOCC1)c1c[nH]c2ccc(Cl)cc2c1=O` were, in that order, 1% and -0.13.
On to `CCn1ccc(CNCCNc2ccncc2C)n1`, for which the “% Inhibition” value turned out to be -3% and the Z score is 0.68.
On the same counts, the results for `CN(Cc1cn(C)nn1)CC1CCOCC1` are -11% and 2.06.
The like results for `COc1cc(C2N[C@H](C(=O)O)Cc3c2[nH]c2ccccc32)ccc1OCc1ccccc1` (some centres undefined) were, in that order, -3% and 0.42.
The like results for `C[C@H](NC(=O)C1=NN(C)C(=O)CC1)c1ccc2c(c1)OCCO2` were, in that order, -13% and 1.49.
Consider `Cc1cc(C(=O)Nc2nc(C)cs2)on1`, for which the “% Inhibition” value was -13% and the Z score was determined as 2.13.
For the compound `Cc1cc(CN(C)c2ccnc3cc(Br)cnc23)no1`, the “% Inhibition” value is listed as 12% and the Z score came to -0.99.
On the same counts, the results for `Oc1nc(N2CCOC3(CCCC3)C2)ncc1F` are 55% and -9.19.
As to `O=C(NCC1CCOCC1)c1ccc(-c2ccc(Cl)cn2)cc1`, the “% Inhibition” value is 7% and the Z score came out at -1.01.
The like results for `COc1ccc(-n2c(CN3CCCC3)n[nH]c2=O)c(C)c1` were, in that order, -9% and 0.87.
The like results for `Cc1nc(CCNc2nc(-c3ccccn3)nc3c2CCNCC3)no1` were, in that order, -2% and 0.27.
Turning to `CC(C)c1nccn1CC(=O)NC(C1CC1)C1CC1`, the “% Inhibition” value is recorded as 1% and the Z score is given as -0.12.
The like results for `OC1CCCCC1N1CCc2sccc2C1` (centres undefined) were, in that order, -21% and 2.66.
The like results for `Cc1nn(-c2nc3ccccc3s2)c(O)c1C(c1ccc(Cl)c(Cl)c1)c1c(C)nn(-c2nc3ccccc3s2)c1O` were, in that order, -10% and 0.88.
On the same counts, the results for `O=C(O)c1ccc(Nc2c3ccccc3nc3ccccc23)cc1` are -3% and 0.3.
On to `O=C(Nc1nc(C(=O)N2CCN(c3ncccn3)CC2)co1)c1ccsc1`, for which the “% Inhibition” value is given as -2% and the Z score is on record as 0.31.
The like results for `CC(CN1CCC(N2CCOCC2)C1)c1cccc(Cl)c1` (centres undefined) were, in that order, 5% and -0.64.
The like results for `O=C1NC(=O)c2ccc3c4c(ccc1c24)C(=O)N(c1ccccc1)C3=O` were, in that order, 73% and -8.98.
With `CC(=O)c1ccc(NC(=O)c2cc3n(n2)CCCO3)cc1`, the “% Inhibition” value was -7% and the Z score was found to be 1.13.
On the same counts, the results for `COc1cc(CNCCN2CCOCC2)ccc1OCc1cccc(C)c1` are 42% and -5.6.
On the same counts, the results for `S=c1cc(-c2ccccc2)n(CCCc2ccccc2)c2c1CCCC2` are -6% and 0.85.
On the same counts, the results for `C[C@H]1C(=O)N(C)C[C@@H](COc2ccccc2)N1C(=O)C1CCOCC1` are -7% and 0.87.
As for `Nc1ncnc(NCCc2ccccc2)n1`, the “% Inhibition” value turned out to be 2% and the Z score was -0.24.
On the same counts, the results for `COc1ccc([C@@H](CC(=O)N2CCCC2)c2cn(Cc3ccccc3)c3ccccc23)cc1` are -8% and 0.98.
The like results for `CC1CCN(Cn2c(=S)sc3ccccc32)CC1` were, in that order, -4% and 0.63.
On the same counts, the results for `CN1C(=O)[C@@H]2CC[C@H]1CN(C1CCN(c3ncc4ccc(F)cc4n3)CC1)C2` are 3% and -0.38.
For `CCC(C)C(NC(=O)C1CCC(C)CC1)C(=O)NC1CCN(Cc2ccccc2)CC1` (centres undefined), the “% Inhibition” value is on record as -3% and the Z score came to 0.32.
With `O=C(NCCc1nc2ccccc2[nH]1)C(F)(F)c1ccc(F)cc1`, the “% Inhibition” value is 4% and the Z score is given as -0.36.
The like results for `Cc1ccc(N2CCC(NCCCn3cccn3)CC2)cc1Cl` were, in that order, -5% and 0.81.
The like results for `Cc1ccc(-c2c[n+](-c3ccc(OC(F)F)cc3)c3n2CCCCC3)cc1` were, in that order, 66% and -12.11.
On the same counts, the results for `CC1=Nc2ccccc2C12CCN(C(=O)Nc1cncc(F)c1)CC2` are 11% and -1.44.
As to `COC(=O)c1ccc(C[N+]2(C[C@H]3COC4(CCCCC4)O3)CCCC2)cc1`, the “% Inhibition” value is given as -5%. Besides, the Z score (2 µM) is 0.44 and 0.65.
For the compound `O=C(NCCN1CCCC1)c1ccc2nc(-c3ccc(Cl)cc3)cn2c1`, the “% Inhibition” value amounted to 75% and the Z score is -6.47.
On the same counts, the results for `CCN1CCN(c2cccc(NC(=O)c3ccc4[nH]c5ccccc5c(=O)c4c3)c2)CC1` are 92% and -9.25.
The like results for `COc1cccc(NC(=O)Cc2c(C)nn(-c3nc(-c4ccc(C)cc4)cs3)c2C)c1` were, in that order, -13% and 1.45.
The like results for `Cc1ccc(CNC(=O)CN2CCN(C(=O)Nc3ccc(Cl)cc3)CC2=O)o1` were, in that order, 7% and -1.32.
As for `CN1CCN(Cc2cc3cc4c(cc3nc2-c2ccc(Cl)cc2)OCO4)CC1=O`, the “% Inhibition” value turned out to be 53% and the Z score is -6.77.
On the same counts, the results for `CC(C)CC[C@@]1(C2CC2)NC(=O)N(Cc2ccc(C#N)cn2)C1=O` are -14% and 2.83.
On to `COc1cccc(-c2nn(-c3nc(-c4ccccc4)cc(C(F)(F)F)n3)c(-c3cccc(OC)c3)c2Cl)c1`, for which the “% Inhibition” value was 38% and the Z score is given as -3.81.
On the same counts, the results for `COc1ccc(S(=O)(=O)N2CCOC[C@H](Oc3ccccc3)C2)cc1` are 31% and -3.47.
On the same counts, the results for `Cc1cnc(=O)n(CC(=O)N2CCN(c3ccccc3F)CC2)c1` are -1% and 0.07.
The like results for `CCn1ncnc1CNC1CC(c2ccc(Br)cc2)C1` (centres undefined) were, in that order, -13% and 1.96.
As for `Cc1nn(-c2ccccc2Cl)c(O)c1C(c1ccsc1)c1c(C)nn(-c2ccccc2Cl)c1O`, the “% Inhibition” value was 6% and the Z score amounted to -0.74.
For the compound `CC(C)c1cc(=O)[nH]c(-n2nc(C3CC3)cc2NC(=O)Cc2ccc(Cl)cc2)n1`, the “% Inhibition” value is recorded as 74% and the Z score is -12.5.
The like results for `C[C@@H](C(=O)NC(C)(C)c1noc(C(N)=O)n1)c1ccccc1` were, in that order, 2% and -0.23.
On the same counts, the results for `CC(C)c1nnc(C2CCN(C(=O)c3c[nH]c4ccccc34)CC2)o1` are 11% and -1.46.
The like results for `COc1ccc(F)cc1S(=O)(=O)N1CCn2c(nn(C)c2=O)C1` were, in that order, -13% and 2.3.
As for `COC(=O)C1CN(C(=O)CCc2cnn(C)c2)CC1c1ccccc1` (centres undefined), the “% Inhibition” value turned out to be -13% and the Z score is 2.28.
The like results for `CC1(C)OCc2cc(CNc3ccc4oc(=O)[nH]c4c3)ccc2O1` were, in that order, 96% and -13.84.
Regarding `CCOc1cccc2[nH]cc(CC(=O)N[C@H](c3nccn3C)C3CC3)c12`, the “% Inhibition” value is 7% and the Z score is reported as -0.9.
Consider `O=C1c2ccccc2C(=O)N1Cc1cnc(N2CCCCC2)s1`, for which the “% Inhibition” value was 45% and the Z score turned out to be 0.07.
On the same counts, the results for `COc1cccc(OC2CN(C[C@H]3COc4ccccc4O3)C2)c1` are 3% and -0.59.
On the same counts, the results for `FC(F)(F)[C@H]1CCCN(c2nc(-c3cccnc3)nc3ccccc23)C1` are 8% and -0.64.
The like results for `Cc1nccc(NC(=O)N2C3CCC2CC(CCF)C3)n1` (centres undefined) were, in that order, -5% and 0.79.
Take `CCC(=O)Nc1ccc(Oc2c(C)c(C(=O)O)nn2-c2ccccc2C)c(S(=O)(=O)N[C@@H](C)CC)c1`: the “% Inhibition” value was -10% and the Z score was 0.97.
On to `CCN(CC)C(=O)c1cnc2snc(C)c2c1N1CCC(C(=O)Nc2cc(F)ccc2F)CC1`, for which the “% Inhibition” value came out at 6% and the Z score is listed as -0.96.
On the same counts, the results for `CCN1CCN([C@H]2CCN(c3ccnc4c(F)cc(Cl)cc34)C2)CC1` are 11% and -1.82.
With `COC1CCCC1NC(=O)Nc1ncc(Br)cc1C` (centres undefined), the “% Inhibition” value was 74% and the Z score is recorded as -9.34.
On the same counts, the results for `Cc1ccc(S(=O)(=O)c2c(NC(=O)c3ccco3)n(C3CCCCC3)c3nc4ccccc4nc23)cc1` are -11% and 1.85.
On the same counts, the results for `CO[C@H]1CCOC[C@@H]1NC1CCN(c2ncc3ccc(F)cc3n2)CC1` are 1% and -0.16.
With `O=C1CCC(C(=O)N2CCC[C@H]2c2ccncc2)=NN1c1ccccc1`, the “% Inhibition” value worked out at 67% and the Z score is on record as 1.73.
The like results for `CC(C)Oc1ccc(-c2cc(C(F)(F)F)n3nc(-c4ccccc4)c(-c4ccccc4)c3n2)cc1` were, in that order, -15% and 1.87.
For `CCn1cc(-c2nc(-c3ccccc3C)no2)c(=O)c2cc(F)c(N3CCOCC3)cc21`, the “% Inhibition” value was 40% and the Z score turned out to be -3.29.
